According to PubChem BioAssay (Tox21):
Values without a mark were called inactive. Inconclusive results are not listed. Calls of active or inactive are those of the source. Calls come from the whole dose curve; as a rule, active = well fitted activation curve with a large enough effect in the repeat runs; inconclusive = weak or mixed curves; inactive = flat fitted curve, though single readings scatter.

Test: A CellTox Green Cytotoxicity Assay to monitor cytotoxicity in HepG2 cells - 0 hour (AID 1224882); note: nearly all actives have a fitted effect of over 35% in size
Details: CellTox Green fluorescence; series mostly up to 76.8 µM; cytotoxicity: at the top concentration
In short: (§1)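 First, HepG2 cells (600/well) mixed with reagent were plated; second, after 5 h at 37 C they received compounds via pintool; third, fluorescence was measured at 0 h through 40 h at 8 h intervals.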
% is set by controls: 0 for no effect and ±100 for the full control effect.

SMILES | cytotoxicity
CN1CCC(=C2c3ccccc3Sc3ccccc32)CC1 | 0.143% [at 35.3 µM]
C=C1[C@H]2CC[C@@H]3[C@H]2C(C)(C)CCC[C@]13C | -0.842%
CN1C[C@H]2c3ccccc3Oc3ccc(Cl)cc3[C@@H]2C1 | -0.0548% [at 35.3 µM]
O=CC1CC=CCC1 (stereo not given) | -1.68%
CC(CSC(=O)c1ccccc1)C(=O)N1C[C@@H](Sc2ccccc2)C[C@H]1C(=O)O (stereo not given in full) | 5.13% [at 15.8 µM]
C=CCOc1ccccc1OCC(O)CNC(C)C (stereo not given) | -0.351% [at 35.3 µM]
C#CCN(C)CCCOc1ccc(Cl)cc1Cl | -12.3% [at 35.3 µM]
CCCCCCCCCCCc1ccccc1 | 5.11%
C[C@@H]1C[C@H]2O[C@@]3(O[C@@H]2C(C)(C)O)[C@H](O)[C@@]2(C)[C@@H]4CC[C@H]5C(C)(C)[C@@H](O[C@@H]6OC[C@@H](O)[C@H](O)[C@H]6O)CC[C@@]56C[C@@]46CC[C@]2(C)[C@@H]13 | 0.212% [at 35.3 µM]
COCCCN1CCC(NC(=O)c2cc(Cl)c(N)c3c2OCC3)CC1 | -6.49% [at 35.3 µM]
CC(=O)[O][Al][O]C(C)=O | -0.986%
c1ccc(CNCCNCc2ccccc2)cc1 | -0.161% [at 35.3 µM]
CC1CCC(=O)C1=O (stereo not given) | 2.18%
O=S(c1cc(Cl)cc(Cl)c1O)c1cc(Cl)cc(Cl)c1O | 11.2% [at 35.3 µM]
O=C(O)C1(C(=O)Nc2ccc(Cl)cc2Cl)CC1 | -3.43%
CCC(CC)Nc1ccc(C)c(C)c1 | -0.298%
Nc1ccc([N+](=O)[O-])c(C(F)(F)F)c1 | 2.58% [at 35.3 µM]
CCOC(=O)C(=O)CCc1ccccc1 | -10.2% [at 35.3 µM]

SMILES | cytotoxicity
CC(C)(C)Cl | 0.0654%
O=C(O)C1(C(=O)O)CCC1.[NH2-].[NH2-].[Pt+2] | -42.5% [at 35.3 µM]
CCCCCCCCO[C@@H]1O[C@H](CO)[C@@H](O)[C@H](O)[C@H]1O | 1.72%
Nc1ccccc1S(=O)(=O)c1ccccc1 | -14.4%
CCCCC(CC)COC(=O)CCCCCCCCC(=O)OCC(CC)CCCC (stereo not given) | 1.1%
Nc1ccc(S(=O)(=O)Nc2ccccc2)cc1 | 7.02% [at 35.3 µM]
Cc1oc(-c2ccccc2)nc1CCOc1cccc2c1ccn2CCC(=O)O | 5.11%
O=C(NCCO[N+](=O)[O-])c1cccnc1 | -7.77% [at 35.3 µM]
CCCC(=O)Nc1ccc(O)c(C(C)=O)c1 | -12.5% [at 35.3 µM]
CCOc1ccc(N=Nc2ccc(/C=C/c3ccc(N=Nc4ccc(OCC)cc4)cc3S(=O)(=O)O)c(S(=O)(=O)O)c2)cc1 | -19.6%
O=[N+]([O-])c1cccc(S(=O)(=O)O)c1 | 5.33%
COc1ccc(C)cc1[N+](=O)[O-] | 1.25%
CC(C)OC(=O)C(C)N(C(=O)c1ccccc1)c1ccc(F)c(Cl)c1 (stereo not given) | -1.63%
O=C(O)c1ccco1 | -3.66%
CN(C)CCN(Cc1ccsc1)c1ccccn1 | -5.57% [at 35.3 µM]
CCO[Si](CCCCl)(OCC)OCC | -0.752%
O=C(O)C(S)C(S)C(=O)O (stereo not given) | -0.612% [at 35.3 µM]

Test: A CellTox Green Cytotoxicity Assay to monitor cytotoxicity in HepG2 cells - 32 hour (AID 1224883); note: nearly all actives have a fitted effect of over 50% in size; note: potency is the fitted concentration of half-maximal effect
Details: CellTox Green fluorescence; series mostly up to 76.8 µM; cytotoxicity increase: at the top concentration
In short: as §1

SMILES | Potency | cytotoxicity increase
CN1CCC(=C2c3ccccc3Sc3ccccc32)CC1 | 23.9 µM (active) | –
C=C1[C@H]2CC[C@@H]3[C@H]2C(C)(C)CCC[C@]13C | – | -8.99%
CN1C[C@H]2c3ccccc3Oc3ccc(Cl)cc3[C@@H]2C1 | 26.8 µM (active) | –
O=CC1CC=CCC1 (stereo not given) | – | -2.95%
CC(CSC(=O)c1ccccc1)C(=O)N1C[C@@H](Sc2ccccc2)C[C@H]1C(=O)O (stereo not given in full) | – | -3.06% [at 15.8 µM]
C=CCOc1ccccc1OCC(O)CNC(C)C (stereo not given) | – | -0.554% [at 35.3 µM]
C#CCN(C)CCCOc1ccc(Cl)cc1Cl | 19 µM (active) | –
CCCCCCCCCCCc1ccccc1 | – | 8.38%
C[C@@H]1C[C@H]2O[C@@]3(O[C@@H]2C(C)(C)O)[C@H](O)[C@@]2(C)[C@@H]4CC[C@H]5C(C)(C)[C@@H](O[C@@H]6OC[C@@H](O)[C@H](O)[C@H]6O)CC[C@@]56C[C@@]46CC[C@]2(C)[C@@H]13 | – | 4.69% [at 35.3 µM]
COCCCN1CCC(NC(=O)c2cc(Cl)c(N)c3c2OCC3)CC1 | – | -19.7% [at 35.3 µM]
CC(=O)[O][Al][O]C(C)=O | – | -10.6%
c1ccc(CNCCNCc2ccccc2)cc1 | – | -6.82% [at 35.3 µM]
CC1CCC(=O)C1=O (stereo not given) | – | 12.7%
O=S(c1cc(Cl)cc(Cl)c1O)c1cc(Cl)cc(Cl)c1O | – | 19.5% [at 35.3 µM]
O=C(O)C1(C(=O)Nc2ccc(Cl)cc2Cl)CC1 | – | -12.2%
CCC(CC)Nc1ccc(C)c(C)c1 | – | 32.4%
Nc1ccc([N+](=O)[O-])c(C(F)(F)F)c1 | – | -12.7% [at 35.3 µM]
CCOC(=O)C(=O)CCc1ccccc1 | – | -14.3% [at 35.3 µM]

SMILES | Potency | cytotoxicity increase
CC(C)(C)Cl | – | 4.35%
O=C(O)C1(C(=O)O)CCC1.[NH2-].[NH2-].[Pt+2] | – | -58.5% [at 35.3 µM]
CCCCCCCCO[C@@H]1O[C@H](CO)[C@@H](O)[C@H](O)[C@H]1O | – | -0.757%
Nc1ccccc1S(=O)(=O)c1ccccc1 | – | -9.71%
CCCCC(CC)COC(=O)CCCCCCCCC(=O)OCC(CC)CCCC (stereo not given) | – | -4.68%
Nc1ccc(S(=O)(=O)Nc2ccccc2)cc1 | – | 1.57% [at 35.3 µM]
Cc1oc(-c2ccccc2)nc1CCOc1cccc2c1ccn2CCC(=O)O | – | -0.275%
O=C(NCCO[N+](=O)[O-])c1cccnc1 | – | -13.9% [at 35.3 µM]
CCCC(=O)Nc1ccc(O)c(C(C)=O)c1 | – | -18.7% [at 35.3 µM]
CCOc1ccc(N=Nc2ccc(/C=C/c3ccc(N=Nc4ccc(OCC)cc4)cc3S(=O)(=O)O)c(S(=O)(=O)O)c2)cc1 | – | -47.8%
O=[N+]([O-])c1cccc(S(=O)(=O)O)c1 | – | 1.78%
COc1ccc(C)cc1[N+](=O)[O-] | – | -2.7%
CC(C)OC(=O)C(C)N(C(=O)c1ccccc1)c1ccc(F)c(Cl)c1 (stereo not given) | – | -4.93%
O=C(O)c1ccco1 | – | -6.41%
CN(C)CCN(Cc1ccsc1)c1ccccn1 | – | -2.69% [at 35.3 µM]
CCO[Si](CCCCl)(OCC)OCC | – | 0.631%
O=C(O)C(S)C(S)C(=O)O (stereo not given) | – | -21.4% [at 35.3 µM]
